Results from PubChem BioAssay (NCI).
This is part of a sample that, as a whole, favours compounds with a hit. Of some 79,000 tested, about 15% had one in any assay. Values without a mark were called inactive. Calls of active or inactive are those of the source. Rule as the data show it: active = growth inhibition above about 70%; inactive = the rest.

Legend:
[1] = NCI Yeast Anticancer Drug Screen. Data for the rad50 strain (AID 155);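 also: 0% = growth of vehicle-only cultures of the same strain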; details: S. cerevisiae rad50 strain growth inhibition, active compounds read high
How it was run: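 Vehicle-treated cultures provide the reference for the growth inhibition reported for compound-exposed, repair-deficient yeast.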

[2] = NCI Yeast Anticancer Drug Screen. Data for the mec2-1 strain (AID 157); details: S. cerevisiae mec2-1 strain, active compounds read high
How it was run: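 Growth inhibition is read against vehicle-treated controls after compound exposure of the mec2-1 yeast strain, which is defective in DNA damage repair or cell cycle control.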

[3] = NCI Yeast Anticancer Drug Screen. Data for the sgs1 mgt1 strain (AID 161);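 also: 0% = growth of cultures given vehicle only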; details: S. cerevisiae sgs1 mgt1 strain, active compounds read high
How it was run: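 Yeast cells carrying a defined DNA-repair defect were exposed to test compounds. Growth inhibition was measured relative to vehicle-treated controls.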

[4] = NCI Yeast Anticancer Drug Screen. Data for the cln2 rad14 strain (AID 165);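 also: 0% = growth equal to vehicle treated cultures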; details: S. cerevisiae cln2 rad14 strain, active compounds read high
How it was run: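 Growth inhibition, relative to vehicle-treated controls, is the read-out. The test organism is a yeast strain with defined genetic alterations, cln2 rad14.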

[5] = NCI Yeast Anticancer Drug Screen. Data for the bub3 strain (AID 167); details: S. cerevisiae bub3 mutant strain, active compounds read high
How it was run: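 Mutant yeast screening strain plus compound; vehicle-treated cultures serve as the 0% inhibition reference.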

[6] = NCI Yeast Anticancer Drug Screen. Data for the mlh1 rad18 strain (AID 175); details: S. cerevisiae mlh1 rad18 strain growth inhibition, active compounds read high
How it was run: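 Cells of a genetically altered yeast strain, deficient in DNA damage repair, were treated with compound. Their growth was then compared with that of vehicle-treated cultures to give inhibition.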

[7] = at 5.0 µM (retest, dose inferred, filed as 0.5)
[8] = at 50.0 µM (retest, dose inferred, filed as 5.0)

COC1/C=C\OC2(C)Oc3c(C)c(O)c4c(O)c(c5[nH]c(-c6ccccc6)nc5c4c3C2=O)NC(=O)/C(C)=C\C=C\C(C)C(O)C(C)C(O)C(C)C(OC(C)=O)C1C (stereo unspecified)
growth inhibition [1, 7]: 29% | growth inhibition [1, 8]: 84% (active) | growth inhibition ([1]; at 50.0 µM): 88.5% (active) | growth inhibition [2, 7]: 30% | growth inhibition [2, 8]: 94% (active) | growth inhibition ([2]; at 50.0 µM): 91.1% (active) | growth inhibition [3, 7]: 20% | growth inhibition [3, 8]: 88% (active) | growth inhibition ([3]; at 50.0 µM): 91.7% (active) | growth inhibition [4, 7]: 44% | growth inhibition [4, 8]: 91% (active) | growth inhibition ([4]; at 50.0 µM): 88.6% (active) | growth inhibition [5, 7]: 14% | growth inhibition [5, 8]: 89% (active) | growth inhibition ([5]; at 50.0 µM): 88.6% (active) | growth inhibition [6, 7]: 19% | growth inhibition [6, 8]: 94% (active) | growth inhibition ([6]; at 50.0 µM): 90% (active)

O=C(c1cccs1)N(C(=S)N1CCN(c2ccccn2)CC1)C1CCCCC1
growth inhibition [1, 7]: 4% | growth inhibition [1, 8]: 66% | growth inhibition ([1]; at 50.0 µM): 54.5% | growth inhibition [2, 7]: -8% | growth inhibition [2, 8]: 61% | growth inhibition ([2]; at 50.0 µM): 54.8% | growth inhibition [3, 7]: 8% | growth inhibition [3, 8]: 31% | growth inhibition ([3]; at 50.0 µM): 67.2% | growth inhibition [4, 7]: 15% | growth inhibition [4, 8]: 44% | growth inhibition ([4]; at 50.0 µM): 38.8% | growth inhibition [5, 7]: 2% | growth inhibition [5, 8]: 31% | growth inhibition ([5]; at 50.0 µM): 68.6% | growth inhibition [6, 7]: 8% | growth inhibition [6, 8]: 29% | growth inhibition ([6]; at 50.0 µM): 49.6%

O=C(Nc1ccc(O)cc1O)c1ccccc1
growth inhibition [1, 7]: 2% | growth inhibition [1, 8]: 53% | growth inhibition ([1]; at 50.0 µM): 85% (active) | growth inhibition [2, 7]: -15% | growth inhibition [2, 8]: 61% | growth inhibition ([2]; at 50.0 µM): 76.7% (active) | growth inhibition [3, 7]: 6% | growth inhibition [3, 8]: 82% (active) | growth inhibition ([3]; at 50.0 µM): 90.4% (active) | growth inhibition [4, 7]: 7% | growth inhibition [4, 8]: 50% | growth inhibition ([4]; at 50.0 µM): 72.3% (active) | growth inhibition [5, 7]: 11% | growth inhibition [5, 8]: 46% | growth inhibition ([5]; at 50.0 µM): 89.2% (active) | growth inhibition [6, 7]: 3% | growth inhibition [6, 8]: 76% (active) | growth inhibition ([6]; at 50.0 µM): 85.1% (active)

Cc1c(-c2ccccc2)ccnc1/C=N/NC(=S)Nc1ccc(N(C)C)cc1
growth inhibition [1, 7]: 48% | growth inhibition [1, 8]: 94% (active) | growth inhibition ([1]; at 50.0 µM): 74.8% (active) | growth inhibition [2, 7]: 38% | growth inhibition [2, 8]: 96% (active) | growth inhibition ([2]; at 50.0 µM): 76.7% (active) | growth inhibition [3, 7]: 49% | growth inhibition [3, 8]: 93% (active) | growth inhibition ([3]; at 50.0 µM): 70% (active) | growth inhibition [4, 7]: 43% | growth inhibition [4, 8]: 91% (active) | growth inhibition ([4]; at 50.0 µM): 60.6% | growth inhibition [5, 7]: 59% | growth inhibition [5, 8]: 94% (active) | growth inhibition ([5]; at 50.0 µM): 81.7% (active) | growth inhibition [6, 7]: 36% | growth inhibition [6, 8]: 93% (active) | growth inhibition ([6]; at 50.0 µM): 79.6% (active)

O=C(O)C1OC(Oc2ccc3oc4ccccc4c(=O)c3c2)C(O)C(O)C1O (stereo unspecified)
growth inhibition [1, 7]: -23% | growth inhibition [1, 8]: 91% (active) | growth inhibition ([1]; at 50.0 µM): 48.8% | growth inhibition [2, 7]: 3% | growth inhibition [2, 8]: 33% | growth inhibition ([2]; at 50.0 µM): 40.2% | growth inhibition [3, 7]: -1% | growth inhibition [3, 8]: 48% | growth inhibition ([3]; at 50.0 µM): 30.8% | growth inhibition [4, 7]: 4% | growth inhibition [4, 8]: 15% | growth inhibition ([4]; at 50.0 µM): 56.5% | growth inhibition [5, 7]: 10% | growth inhibition [5, 8]: 64% | growth inhibition ([5]; at 50.0 µM): 47.1% | growth inhibition [6, 7]: 7% | growth inhibition [6, 8]: 39% | growth inhibition ([6]; at 50.0 µM): 57.9%

COc1ccc(C(=O)NCCN2CCN3Cc4[nH]c5ccccc5c4CC3C2)cc1 (stereo unspecified)
growth inhibition [1, 7]: -1% | growth inhibition [1, 8]: 3% | growth inhibition ([1]; at 50.0 µM): 1.65% | growth inhibition [2, 7]: -2% | growth inhibition [2, 8]: -5% | growth inhibition ([2]; at 50.0 µM): 1.85% | growth inhibition [3, 7]: -8% | growth inhibition [3, 8]: 8% | growth inhibition ([3]; at 50.0 µM): -6.4% | growth inhibition [4, 7]: -5% | growth inhibition [4, 8]: -2% | growth inhibition ([4]; at 50.0 µM): -17.6% | growth inhibition [5, 7]: -5% | growth inhibition [5, 8]: 1% | growth inhibition ([5]; at 50.0 µM): -5.05% | growth inhibition [6, 7]: -11% | growth inhibition [6, 8]: -3% | growth inhibition ([6]; at 50.0 µM): 11.7%

N#CC1C(=O)NC(=O)C(C#N)C1c1ccc(Cl)c(Cl)c1 (stereo unspecified)
growth inhibition [1, 7]: -1% | growth inhibition [1, 8]: 42% | growth inhibition ([1]; at 50.0 µM): 89.2% (active) | growth inhibition [2, 7]: -1% | growth inhibition [2, 8]: 35% | growth inhibition ([2]; at 50.0 µM): 39.5% | growth inhibition [3, 7]: 1% | growth inhibition [3, 8]: 26% | growth inhibition ([3]; at 50.0 µM): 57.5% | growth inhibition [4, 7]: -7% | growth inhibition [4, 8]: -2% | growth inhibition ([4]; at 50.0 µM): 21.9% | growth inhibition [5, 7]: -8% | growth inhibition [5, 8]: 34% | growth inhibition ([5]; at 50.0 µM): 58.3% | growth inhibition [6, 7]: -2% | growth inhibition [6, 8]: 53% | growth inhibition ([6]; at 50.0 µM): 63.4%

COc1ccc(/C=C/C(C)=N/NC(=S)NCC(C)C)cc1
growth inhibition [1, 7]: -9% | growth inhibition [1, 8]: 55% | growth inhibition ([1]; at 50.0 µM): 15.8% | growth inhibition [2, 7]: -12% | growth inhibition [2, 8]: 47% | growth inhibition ([2]; at 50.0 µM): 45% | growth inhibition [3, 7]: -2% | growth inhibition [3, 8]: 71% (active) | growth inhibition ([3]; at 50.0 µM): 75.2% (active) | growth inhibition [4, 7]: -17% | growth inhibition [4, 8]: 48% | growth inhibition ([4]; at 50.0 µM): 18.4% | growth inhibition [5, 7]: -6% | growth inhibition [5, 8]: 57% | growth inhibition ([5]; at 50.0 µM): 88.8% (active) | growth inhibition [6, 7]: 3% | growth inhibition [6, 8]: 61% | growth inhibition ([6]; at 50.0 µM): 52.5%

CC(C)C(=O)N1Cc2cc(Cl)cc(Cl)c2OC(=O)c2ccccc21
growth inhibition [1, 7]: 18% | growth inhibition [1, 8]: 3% | growth inhibition ([1]; at 50.0 µM): 71% (active) | growth inhibition [2, 7]: -1% | growth inhibition [2, 8]: 17% | growth inhibition ([2]; at 50.0 µM): 36.1% | growth inhibition [3, 7]: -13% | growth inhibition [3, 8]: 3% | growth inhibition ([3]; at 50.0 µM): 43.6% | growth inhibition [4, 7]: 32% | growth inhibition [4, 8]: 47% | growth inhibition ([4]; at 50.0 µM): 48.7% | growth inhibition [5, 7]: 19% | growth inhibition [5, 8]: 28% | growth inhibition ([5]; at 50.0 µM): 52.9% | growth inhibition [6, 7]: 4% | growth inhibition [6, 8]: 11% | growth inhibition ([6]; at 50.0 µM): 57.9%

O=C1O/C(=C2\OC(=O)c3ccccc32)c2ccccc21
growth inhibition [1, 7]: 9% | growth inhibition [1, 8]: 22% | growth inhibition ([1]; at 50.0 µM): -13.4% | growth inhibition [2, 7]: 0% | growth inhibition [2, 8]: 0% | growth inhibition ([2]; at 50.0 µM): 7.55% | growth inhibition [3, 7]: 4% | growth inhibition [3, 8]: 1% | growth inhibition ([3]; at 50.0 µM): -28.3% | growth inhibition [4, 7]: 1% | growth inhibition [4, 8]: 3% | growth inhibition ([4]; at 50.0 µM): 47.8% | growth inhibition [5, 7]: 1% | growth inhibition [5, 8]: 2% | growth inhibition ([5]; at 50.0 µM): 5.25% | growth inhibition [6, 7]: 16% | growth inhibition [6, 8]: -1% | growth inhibition ([6]; at 50.0 µM): -18.1%

CC(=O)OCC1OC(n2ncc3c(Sc4c([N+](=O)[O-])ncn4C)ncnc32)C(OC(C)=O)C1OC(C)=O (stereo unspecified)
growth inhibition [1, 7]: 23% | growth inhibition [1, 8]: 99% (active) | growth inhibition ([1]; at 50.0 µM): 99.3% (active) | growth inhibition [2, 7]: 25% | growth inhibition [2, 8]: 100% (active) | growth inhibition ([2]; at 50.0 µM): 99.4% (active) | growth inhibition [3, 7]: 47% | growth inhibition [3, 8]: 99% (active) | growth inhibition ([3]; at 50.0 µM): 99.5% (active) | growth inhibition [4, 7]: 2% | growth inhibition [4, 8]: 99% (active) | growth inhibition ([4]; at 50.0 µM): 99.4% (active) | growth inhibition [5, 7]: 16% | growth inhibition [5, 8]: 99% (active) | growth inhibition ([5]; at 50.0 µM): 99% (active) | growth inhibition [6, 7]: 18% | growth inhibition [6, 8]: 99% (active) | growth inhibition ([6]; at 50.0 µM): 98.8% (active)

N#C/C(=C1C=C/C(=N/O)c2ccccc2/1)c1ccc(Cl)cc1
growth inhibition [1, 7]: 11% | growth inhibition [1, 8]: 17% | growth inhibition ([1]; at 50.0 µM): 56% | growth inhibition [2, 7]: -6% | growth inhibition [2, 8]: 26% | growth inhibition ([2]; at 50.0 µM): 77.3% (active) | growth inhibition [3, 7]: 1% | growth inhibition [3, 8]: 1% | growth inhibition ([3]; at 50.0 µM): 60.8% | growth inhibition [4, 7]: -1% | growth inhibition [4, 8]: 6% | growth inhibition ([4]; at 50.0 µM): 41.1% | growth inhibition [5, 7]: -4% | growth inhibition [5, 8]: 61% | growth inhibition ([5]; at 50.0 µM): 34.5% | growth inhibition [6, 7]: -9% | growth inhibition [6, 8]: 28% | growth inhibition ([6]; at 50.0 µM): 72.6% (active)
